Data reported in the supplement of paper PMC3334620.
Whole data set: some 33,000 sequences, median “E-score (-0.5 to 0.5)” near -0.021, cut for the highest 2% near 0.32. What follows is part of a selection rich in the highest values, with near analogues and random picks from the rest.

biological target: T1, Zap1 (UniProt P47043); assay: PBM E-score (8-mer binding enrichment) (E-score (-0.5 to 0.5)); higher = stronger / more preferred TF binding; conditions: protein concentration: 200 nM; construct: GST-full length
T1 sequence: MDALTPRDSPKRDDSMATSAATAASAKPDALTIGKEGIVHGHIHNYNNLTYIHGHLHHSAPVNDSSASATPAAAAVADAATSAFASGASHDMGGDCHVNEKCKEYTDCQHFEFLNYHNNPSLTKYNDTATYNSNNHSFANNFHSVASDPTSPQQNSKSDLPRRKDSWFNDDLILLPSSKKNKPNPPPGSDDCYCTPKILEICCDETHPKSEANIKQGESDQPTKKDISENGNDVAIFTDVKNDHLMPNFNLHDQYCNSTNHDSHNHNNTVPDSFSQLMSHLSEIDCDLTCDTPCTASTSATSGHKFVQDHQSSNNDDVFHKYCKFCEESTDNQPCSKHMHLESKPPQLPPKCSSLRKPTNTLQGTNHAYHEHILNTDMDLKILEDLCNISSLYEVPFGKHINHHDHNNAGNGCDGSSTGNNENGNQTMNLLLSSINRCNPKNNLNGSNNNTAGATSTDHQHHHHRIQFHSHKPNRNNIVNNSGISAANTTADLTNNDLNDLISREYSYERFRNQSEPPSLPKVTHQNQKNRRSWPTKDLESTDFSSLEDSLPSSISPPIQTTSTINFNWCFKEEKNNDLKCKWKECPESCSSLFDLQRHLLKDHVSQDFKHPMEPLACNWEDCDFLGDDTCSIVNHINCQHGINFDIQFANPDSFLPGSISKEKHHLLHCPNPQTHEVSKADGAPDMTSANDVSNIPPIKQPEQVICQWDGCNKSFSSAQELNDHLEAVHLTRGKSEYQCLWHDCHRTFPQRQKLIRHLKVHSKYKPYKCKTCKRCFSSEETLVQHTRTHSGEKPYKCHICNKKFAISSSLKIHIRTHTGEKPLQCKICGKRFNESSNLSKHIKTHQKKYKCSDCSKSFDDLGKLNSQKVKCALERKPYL
Protocol: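 Universal 'all 10-mer' protein binding microarrays (Agilent AMADID 015681) probed with GST-tagged S. cerevisiae TFs (full-length or DBD) made by in vitro transcription/translation (PURExpress), about 100-200 nM. Bound TF was detected with fluorescent anti-GST. Each ungapped 8-mer (which stands for itself and its reverse complement) is scored by the PBM enrichment score (E-score), a modified Wilcoxon-Mann-Whitney statistic from -0.5 to +0.5, computed with the Universal PBM Analysis Suite. Scale: above 0.35 generally sequence-specific binding.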

Sequence | PBM E-score
AGCAACCC | 0.239
AAACCAGA | 0.165
TGAGTGCA | -0.113
CAAGGGTG | 0.262
AAGCACGT | -0.3
AACCACAT | 0.234
ACTGAATA | -0.0283
ACCGATAC | 0.0986
AAGTTCAG | -0.0476
CCCCTACC | 0.0857
AGGGGTTG | 0.337
CCGGGTTA | 0.388
AGAGGTCC | 0.201
ACCCTCGC | 0.267
GAGGGTCC | 0.134
ATCGCTCA | -0.0114
ACAAGGGG | -0.128
CGTACCCA | -0.0471
ACGTACCA | -0.0952
AGAAACCG | 0.0611
GCACCTTA | 0.112
AAGGGTAA | 0.393
ACGGTGAC | -0.0408
GAGGGTTA | 0.45
CAAGCTCA | -0.197
ACCCAGCC | -0.139

Sequence | PBM E-score
CCCCTTGC | -0.0145
GTAAAGGA | -0.0539
AGCGCATG | -0.227
GGGTCAGA | 0.0808
GTTGAACA | -0.15
ATCGATTC | -0.119
CAACTGGC | -0.0185
CAACCCGC | 0.251
GACCTTAA | 0.324
CTAGGGTA | 0.411
AGTAGTTA | 0.11
ATGGGTAC | 0.328
CAATGAGC | -0.126
AGGTCTGA | -0.0295
GTACACAA | 0.12
GCCTTTTA | 0.0912
AACTAACG | 0.166
AGCCTCTA | -0.101
GGCACGTA | -0.273
GCCCTTCA | 0.0388
ACCCGTAC | 0.0183
AACTAAGA | 0.0908
GTGATTTA | 0.193
CCTTGGTC | 0.0233
GGAGGTCA | 0.136
TACCCTAA | 0.435

Sequence | PBM E-score
GCTTCAGA | -0.167
CCCCTCAA | -0.068
TCTAGGCA | -0.0489
ACGTTACA | -0.0394
AGGTACCA | 0.347
CATACAGC | -0.249
CATACCCC | 0.348
AAAAGGGA | -0.0112
GGTTTTAC | 0.108
CCAAAAAG | 0.248
GATTCCTA | 0.0308
AATCGCGG | -0.0922
ACCTTAAC | 0.358
ACTGCACT | -0.149
CGTCACGA | -0.0348
ATTTAACC | 0.418
AAGTCACA | -0.034
GAACCATA | 0.206
AGTCCTCC | -0.144
CGATAACG | -0.174
AGCACTAC | -0.0779
GCACCAAC | -0.00297
ACCCGAAT | 0.254
AATAACAA | 0.0521
ACTAACTG | 0.126
CATCAATA | 0.0615

Sequence | PBM E-score
CTTTCTTC | -0.0581
ACCCCTTA | 0.344
AACCTTAA | 0.352
CGTATCCA | -0.133
AACCGCGG | 0.374
GGTTGTTA | 0.355
CAGGGGTA | 0.286
AGAGCTAC | -0.184
CCCTTCAG | 0.122
GATCAGAA | -0.106
ACGACCCT | 0.348
GGGTTACA | 0.468
ACCTACCA | 0.126
AACCATGC | 0.156
ACGATATC | 0.0333
AGTTGCGA | 0.16
GCGTGACC | 0.326
CACCCACC | 0.194
CGGTTATA | 0.405
AACCGCGC | 0.24
ACCCTAGT | 0.411
ACCCTGCA | 0.394
AGTAACGG | 0.126
CGGGTACA | 0.122
AACCCGAA | 0.327
CCTGGTGA | 0.0199

Sequence | PBM E-score
AAACTTAG | 0.0118
CATTAACC | 0.379
AACCCTGA | 0.461
GCCCACAC | -0.102
GAAACCGC | 0.15
ATTACCTG | 0.149
CTAACCAG | 0.146
GCGATGGA | 0.0884
ATCGTTCA | 0.092
AGGCTAGA | -0.15
CGGTTACC | 0.444
GAGTTGCA | -0.0948
TAACCTAA | 0.399
ATGTTATG | 0.158
CACATAGC | -0.136
GCAACCAA | 0.231
ATGGGTTC | 0.116
TAACCAAA | 0.386
ACCCTTCG | 0.373
CTGGGGTA | 0.269
ACAACCGC | 0.285
AAACCCTA | 0.423
GAGATCCA | -0.0613
CGGAATCA | -0.0619
GGGTAATA | 0.348
CAAAGAGG | 0.0514

Sequence | PBM E-score
CAAGGTCA | 0.386
CGTCTCAC | -0.107
AGTCTTAT | -0.115
CATAACAG | -0.0694
ATGACCTC | 0.442
AACCCCCG | -0.149
AAACGCCG | -0.159
AGTGGAAG | -0.204
ACCTTGAC | 0.266
CCTGTTGC | 0.0211
ACCCTCTC | 0.121
GATACCCA | 0.184
TAGCCTAA | -0.0154
AGACGCTA | -0.167
CGGTTAAG | 0.289
GCCGGTTA | 0.33
AATAACCG | 0.421
AGTTATTA | 0.106
GAGTGACC | 0.239
ACCCTTGG | 0.365
CAACTGTC | -0.0568
ACCTATCC | 0.152
GGCGACAC | -0.0969
GGTCAAGA | 0.242
GGTACCTA | 0.398
ATGTTAAA | 0.0569

Sequence | PBM E-score
AGTACCAT | 0.127
ACCCTCAA | 0.361
CAACCCTC | 0.258
GGGTGACC | 0.385
GCTCTCTA | -0.246
ATCTAGGA | -0.0827
GAGCGTAC | -0.162
GAAGTGGC | -0.106
AGAAGAGA | -0.205
CCTCTCGC | -0.108
GACCCCTA | 0.276
CCTTGACG | 0.115
AACCCACA | 0.331
CGGATTCC | -0.0353
TATTAGAA | 0.159
CCGAGCAC | -0.0385
AATCAGTA | -0.0224
CTCCTTTC | -0.0488
ATGAGCGG | -0.167
CGGCGTTA | 0.0618
GTTCAAAA | 0.0198
CACGGTTC | -0.13
CGGGTCAG | 0.28
AGGTACCC | 0.451
CACCTTAC | 0.148
CGTAGTTA | 0.177

Sequence | PBM E-score
CGCGGTGA | 0.144
AGAACCAT | 0.184
TACCCAGA | 0.265
ATTGCCTG | -0.0833
AGAGGGTC | 0.213
TGCATCAA | 0.122
GCTTGACC | 0.214
AACCTACA | 0.264
CTGGTGAA | -0.0889
CACCATAA | 0.0248
AGCGACGC | -0.162
AAAAACTA | 0.175
TGCCCTAA | -0.171
GTCCCTAA | 0.109
ACGGTACC | 0.399
ACCCTTAT | 0.404
AGGGGCTG | -0.0614
AAGTTAGT | -0.0228
TACCCTGA | 0.406
CAGCCCAA | -0.0128
CCAGGTTC | -0.159
AACCCAAC | 0.282
ATTTTGAC | 0.203
AACCATTG | 0.271
ATTAACCC | 0.334
ATGGGTCG | 0.0454

Sequence | PBM E-score
TCTAACCA | 0.231
ACCTCGTG | 0.348
AAGATGCG | -0.058
AACAGGCG | -0.32
CGGAACCG | 0.169
GACCCAAA | 0.299
CCAGGGGG | -0.095
AATAACGA | -0.036
AAGCCTGC | -0.182
CGGTACCA | 0.303
TAAGACTA | -0.0191
GAAGGGAA | -0.194
ACGGTACT | 0.0886
ACCTTTCT | 0.372
ACGTCTAG | -0.0284
TGTGAGAA | -0.0687
TAAAGGGA | 0.145
GGGGTACA | 0.249
